Many of the other results were omitted from the sample, so hits are more common in it than they were.
12-LOX inh: blocks human arachidonate 12S-lipoxygenase; P18054; purified 12hLO, xylenol orange hydroperoxide absorbance; Potency, µM (series often up to 108 µM), usual class: inhibitors; 580,000 tested, 1.1% active
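Purified human 12hLO at 150 nM in 25 mM Hepes, 0.01% Triton X-100, pH 7.0, preincubated 15 min at room temperature with compound. Reaction started with 40 uM arachidonic acid, 30 min at room temperature. Hydroperoxide measured by Fe-xylenol orange, 573/405 nm absorbance ratio.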
VDR inh: inhibitors of human vitamin D receptor. 400,000 tested, 0.93% active. AID 504847. VDR-SRC2-3 peptide fluorescence polarization, 2 h. P11473. Potency, µM, usual class: inhibitors
Target sequence (P11473 whole entry, looked up): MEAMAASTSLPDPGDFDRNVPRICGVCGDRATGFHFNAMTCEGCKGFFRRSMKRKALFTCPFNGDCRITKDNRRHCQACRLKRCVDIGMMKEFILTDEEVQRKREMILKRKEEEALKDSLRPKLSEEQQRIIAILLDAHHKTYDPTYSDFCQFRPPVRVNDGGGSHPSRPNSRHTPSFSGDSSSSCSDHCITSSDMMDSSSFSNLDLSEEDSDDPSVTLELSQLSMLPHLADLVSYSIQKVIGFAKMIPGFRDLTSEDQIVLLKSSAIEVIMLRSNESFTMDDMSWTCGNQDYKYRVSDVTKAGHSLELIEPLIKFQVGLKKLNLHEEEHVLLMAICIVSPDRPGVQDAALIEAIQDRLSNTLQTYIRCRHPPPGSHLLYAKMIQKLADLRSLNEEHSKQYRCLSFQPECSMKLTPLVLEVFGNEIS
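Signal is fluorescence polarization, reporting how far test compounds block the interaction of VDR with the SRC2-3 coregulator peptide after a 2 h room-temperature incubation.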
GRP78 ERSR act: induces the endoplasmic reticulum stress response in human glioma cells | 420,000 tested, 0.02% active | AID 602332 | U87-MG GRP78 promoter luciferase reporter, 16 h | Potency, µM, hits mostly activators; note: series mostly up to about 76 µM; nearly all actives have a fitted effect of over 35% in size
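Stably transfected U87-MG human glioma cells carrying a GRP78-based luminescent sensor were seeded at 1000 cells/well, pin-dosed with compounds and incubated 16 h. Luciferase reagent was then added, and end-point luminescence was read after 10 min at room temperature.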
G9a block: G9a (human) methyltransferase inhibition; Potency, µM (titrated, usually from 102 µM), hits mostly inhibitors; Q96KQ7; 350,000 tested, 8.8% active; G9a H3K9 monomethylation, AlphaScreen, 2 h; note: nearly all actives have a fitted effect of over 75% in size
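AlphaScreen detection with an anti-monomethyl H3K9 antibody quantified product after a 2 h room-temperature reaction containing 500 nM biotinylated H3K9 peptide, 20 µM SAM and 20 nM enzyme, which had been preincubated 15 min with compound.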
Sfp inh: inhibitors of Bacillus subtilis Sfp phosphopantetheinyl transferase. Potency, µM, actives largely listed as inhibitors. Biochemical Sfp PPTase activity, qHTS. 310,000 tested, 3.5% active. Q9F4F7;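 note: the enzyme is Sfp with the accession as filed and its product quenches rhodamine fluorescence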
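Step 1, compound plus 15 nM Sfp-PPTase, 15 min, room temperature. Step 2, add rhodamine-CoA (5 uM) and BHQ-2-YbbR (12.5 uM). Step 3, read 525/598 nm fluorescence at 0 and 30 min.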
A number is an active result; . = inactive; ? = inconclusive; / = not tested or not shown; ! = a repeat was not active; [ ] = another dose, or the depositor's remark. Calls come from the whole dose curve; as a rule, active = well fitted curve in the direction sought with a large enough effect; inconclusive = small, poorly fitted or top-dose-only effect, or another doubt; inactive = no such curve, though single readings can be large; an effect the other way counts as inactive or inconclusive.

SMILES | 12-LOX inh | VDR inh | GRP78 ERSR act | G9a block | Sfp inh
CC(=O)N1CCC[C@@]2(CCN(c3ccncc3)C2)C1 | . | . | . | .[12.7 µM] | .
CCCC1CCC(=NNC(=S)NCc2ccccc2)CC1 (stereo not drawn) | . | / | / | / | /
Cc1oc(-c2cccc(Cl)c2)nc1CN1CCCC(C(=O)N2CCN(c3ccc(F)cc3)CC2)C1 (stereo not drawn) | . | . | . | 17.8µM | /
COc1ccc(-c2noc3c2-c2nc(-c4ccccc4F)sc2CC3)cc1 | 40µM | . | . | 22µM | .
CCCCCn1cnc2c(=S)nc(N)[nH]c21 | ? | . | . | 8.9µM | 2.5µM
COc1cccc(-c2nnc(SCC(=O)N3CCCCC3)o2)c1 | . | . | . | 16µM | /
O=C(O)C1Nc2c(O)cccc2C2C=CCC12 (stereo not drawn) | . | . | . | 10µM | .
COc1ccccc1CNc1ccnc(-c2ccccc2OC)n1 | ? | ? | . | .[0.501 µM] | 79µM
Nc1ccc(S(=O)(=O)Nc2ccccn2)cc1 | ? | . | . | 25.1µM! | .
Cc1ccc(NC(=O)CC23CC4CC(CC(C4)C2)C3)cc1 | . | / | / | / | /
Cc1ccc(/C=C2/SC(=S)N(CCCC(=O)Nc3cc([N+](=O)[O-])ccc3O)C2=O)cc1 | . | . | . | .[12.7 µM] | .
CCOC(=O)c1cc(-c2ccccc2)n(CCC(=O)N2CCN(c3ccccc3OC)CC2)c1C | . | . | . | 50µM | .
O=C(CN1C(=O)/C(=C/c2cccc(Cl)c2)SC1=S)NC1C=CS(=O)(=O)C1 (stereo not drawn) | ? | . | . | . | .
CC1CCCC(C)N1/N=C/c1ccccc1F (stereo not drawn) | ? | . | . | 3.16µM | 50.1µM
Cc1cc(NC(=O)c2nc3ccccc3nc2NCc2ccccc2)ccc1Br | . | / | / | / | /
CC1(C)Cc2c(c(N3CCOCC3)nc3sc(C(=O)N4CCCCC4)c(N)c23)CO1 | ? | ? | . | 4.5µM | 16µM
O=c1cccccc1NN=C1CCCCC1 | ? | . | . | / | ?
COC(=O)c1cc(N2CCOCC2)ccc1N | . | / | / | / | /
COc1cc(C2CC(=O)NC(SCC(=O)Nc3ccccc3C)=C2C#N)ccc1O (stereo not drawn) | ? | . | . | . | .
CCOc1ccc(NC(=O)Cn2cccc2-c2nc(-c3ccccc3)no2)cc1 | . | / | / | / | /
CC(C)(C)c1ccc(S(=O)(=O)NCCO)cc1 | . | / | / | / | /
CCOC(=O)C(=NCCCN(C)C)NNc1ccc(Br)cc1 | ? | . | . | 7.1µM | .
O=C1/C(=C/c2ccc(-c3ccc(F)cc3)o2)Cc2ccccc21 | 18µM | / | / | / | /
CN1CCC(OC2CCN(C(=O)c3ccc(F)cc3F)CC2)CC1 | . | / | / | / | /
CCC(CC)N1CCN(CC2CC=CCC2)CC1 (stereo not drawn) | . | . | . | 10µM | ?
SMILES | 12-LOX inh | VDR inh | GRP78 ERSR act | G9a block | Sfp inh
CC(=O)c1cccc(NC(=S)NC(=O)Cc2ccccc2)c1 | . | . | . | 22µM | .
COc1ccccc1N(C)c1cc2c(c3c1ccn3C)C1CCC2C1 (stereo not drawn) | 40µM | / | . | / | /
COc1ccc(Cn2nnnc2CN(Cc2cc3cc(C)ccc3[nH]c2=O)C2CCCC2)cc1 | . | . | . | ? | 20µM
OCc1nc2ccccc2n1CC(O)COc1c(Cl)cccc1Cl (stereo not drawn) | . | / | / | / | /
NS(=O)(=O)c1ccc(NC(=O)COC(=O)CSc2n[nH]c(-c3ccccc3)n2)cc1 | . | . | . | 31.6µM | .
O=C(COC(=O)c1ccccc1Nc1cccc(C(F)(F)F)c1)NCc1ccco1 | . | . | . | 28µM | .
COc1ccc(C(=O)N(Cc2ccc(N(C)C)cc2)CC2CCCO2)cc1 (stereo not drawn) | . | . | ? | 11µM | /
CCC(CC)C(=O)NCc1ccc2c(c1)cc(C)n2C | . | . | . | .[12.7 µM] | .
O=C(NC1CCN(c2cc(-c3cccs3)[nH]n2)C1)c1cccc(Cl)c1 (stereo not drawn) | . | / | / | / | /
CCN(CC)c1ccc(S(=O)(=O)Nc2cc(Cl)ccc2Cl)cc1NC(=S)NC(=O)C1CCCC1 | ? | . | . | ? | .
Cc1ccc(CN[C@@H]2CO[C@H](CNS(=O)(=O)c3ccc(C)cc3)[C@H]2O)cc1 | 28µM | / | / | / | /
CCC(C)NC(=O)C(NC(=O)c1ccc(C)cc1)C1CCN(C(=O)CC(C)(C)C)CC1 (stereo not drawn) | . | / | / | / | /
CCCCCn1c(=O)[nH]c2cc(C(=O)N3CCN(c4cccc(C)c4)C(C)C3)ccc2c1=O (stereo not drawn) | . | . | . | . | /

Source: PubChem
